# CYP2C9 inhib = inhibitors of human CYP2C9 | CYP2C9 Supersomes, luciferin-H conversion, luminescence | inhibition, % at 5 µM | P11712 | 96,000 tested, 20% active;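 active = blocking of liver enzyme CYP2C9 beyond about 50% at 5 µM, limit read from the data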
# Target sequence (P11712 whole entry, looked up): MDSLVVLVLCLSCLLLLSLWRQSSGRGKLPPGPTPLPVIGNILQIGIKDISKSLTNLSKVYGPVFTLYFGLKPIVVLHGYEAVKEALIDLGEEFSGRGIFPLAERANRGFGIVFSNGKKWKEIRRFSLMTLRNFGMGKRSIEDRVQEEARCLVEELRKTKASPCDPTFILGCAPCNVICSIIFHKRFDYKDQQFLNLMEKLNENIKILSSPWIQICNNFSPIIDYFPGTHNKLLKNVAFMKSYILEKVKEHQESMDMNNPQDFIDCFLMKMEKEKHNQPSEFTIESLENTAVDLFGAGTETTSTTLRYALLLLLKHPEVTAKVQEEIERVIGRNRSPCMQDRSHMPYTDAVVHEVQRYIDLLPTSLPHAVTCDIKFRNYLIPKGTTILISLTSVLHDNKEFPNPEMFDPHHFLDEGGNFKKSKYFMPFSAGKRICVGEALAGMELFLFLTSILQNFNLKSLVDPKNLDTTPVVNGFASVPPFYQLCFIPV
# CYP2C9 activ = CYP2C9 (human) activation; activation factor at 5 µM; 96,000 tested, 1.4% active; recombinant CYP2C9, luciferin-H conversion, luminescence; hits give high values; factor 1 = untreated enzyme, 0 = blocked; P11712; AID 1024;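 active = activation factor of 2 or more for CYP2C9 at a 5 µM dose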;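 also: 0 = sulfaphenazole-blocked wells and 1 = vehicle-only wells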
# Cav32 inh = blocks human Cav3.2 T-type calcium channel | O95180 | Cav3.2-expressing cells, Fluo-4 calcium fluorescence FDSS; hits give low values | B-score at 10 µM | 100,000 tested, 4% active | AID 449739;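 active = single-dose well whose peak fluorescence ratio is a statistical outlier from its plate by either plate-standardised score or position-corrected B-score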
# CYP2C19 inh = inhibitors of human CYP2C19. CYP2C19 Supersomes, luciferin-H EGE luminescence, 30 min. inhibition, % at 5 µM. 96,000 tested, 21% active;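 active = CYP2C19 inhibition above a set limit at 5 µM in the primary screen, cut at about 50% in these data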;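 also: plate controls were negative control wells for no effect and 2.5 mM tranylcypromine positive control for full effect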
# CYP2C19 activ = activators of human cytochrome P450 2C19. recombinant CYP2C19, luciferin-H EGE luminescence; hits give high values; 0 = fully inhibited enzyme, 1 = untreated enzyme. 96,000 tested, under 10 active. P33261. AID 1025. activation factor at 5 µM;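 active = activation factor of at least 2 at 5 µM in the primary screen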;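 also: 0 = wells with 2.5 mM tranylcypromine and 1 = vehicle-only wells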
# * marks the source's active call; other numbers are inactive results; x = no result given. Sampled rows, rich in hits. Any-hit rate of the full collection: about 27%.
SMILES,CYP2C9 inhib,CYP2C9 activ,Cav32 inh,CYP2C19 inh,CYP2C19 activ
CCC1Oc2ccccc2N(CC(=O)NCCc2ccc(OC)c(OC)c2)C1=O (stereo not given),x,x,0.224,x,x
COC(=O)c1ccccc1NC(=O)CN1CCN(C23CC4CC(CC(C4)C2)C3)CC1,53.3*,0.5,1.27,33.4,0.7
COc1ccc(OC)c(N=c2ssnc2Cl)c1,94.3*,0.1,-1.05,63.7*,0.4
C=CCNc1nc2c(c(=O)[nH]c(=O)n2C)n1CCCCC,9.2,0.9,0.041,6.3,0.9
Cc1cccc(C(=O)N2CCCCCC2)c1,29.8,0.7,0.106,52.1*,0.5
Cc1ccc(N2C(=O)CSC2c2ccccn2)cc1Cl (stereo not given),-30.5,1.3,0.0862,28.0,0.7
Cc1ccc(-c2nn(CC(N)=O)c(=O)c3ccccc23)cc1S(=O)(=O)N(C)C,58.8*,0.4,0.908,-24.4,1.2
CS(=O)(=O)N1CCN(C2Cc3ccccc3C2)CC1,8.1,0.9,x,57.0*,0.4
CCOc1ccc(N(CC(=O)N2CCc3ccccc32)S(=O)(=O)c2c(C)noc2C)cc1,18.8,0.8,-1.72,15.6,0.8
CCOc1ccccc1N1CCN(Cc2ccc(Br)s2)CC1,52.2*,0.5,-1.4,45.3,0.5
CSc1nc2sc3c(c2c(=O)n1C1CCCCC1)CCN(C)C3,-6.4,1.1,-0.1,6.7,0.9
Cc1ccc(C)c(N2CCN(C(=O)CC3Sc4ccccc4NC3=O)CC2)c1 (stereo not given),50.9*,0.5,-6.88*,71.0*,0.3
O=C(CSc1nnc(-c2ccccn2)n1Cc1ccco1)c1ccc(-c2ccccc2)cc1,27.6,0.7,-2.01,-0.3,1
Cc1ccc(Cl)cc1N1CCN(C(c2ccc(C#N)cc2)c2nnnn2C2CCCC2)CC1 (stereo not given),55.8*,0.4,-2.64,29.3,0.7
CC1(C)CC(=O)C(C=Nc2ccc3[nH]ncc3c2)=C(O)C1,49.1,0.5,0.913,99.7*,0
NC(=O)c1c(NC(=O)c2ccccc2)sc2c1CCc1ccccc1-2,-6.7,1.1,0.565,7.3,0.9
O=C(c1cccn2c(=O)c3cc(Cl)ccc3nc12)N1CCN(Cc2ccc3c(c2)OCO3)CC1,97.1*,0,x,87.6*,0.1
CCOc1ccccc1N1CCN(Cc2ccc(OC)c(OC)c2)CC1,-19.1,1.2,0.0371,8.0,0.9
N#Cc1nc(Cc2ccccc2)oc1NCc1ccccc1Cl,55.8*,0.4,x,62.7*,0.4
CC1=C(C)CC(C(=O)Nc2cccc(Cl)c2)C(C(=O)O)C1 (stereo not given),50.2*,0.5,1.72,-5.2,1.1
Cc1cccc(-n2cccc2)c1C#N,-2.8,1,0.388,14.8,0.9
O=C(Nc1nccs1)c1cc(S(=O)(=O)N2CCOCC2)ccc1Cl,4.6,1,1.85,5.7,0.9
O=C(CNC(=O)C1CCCCC1)Nc1ccc(Cl)cc1,25.1,0.7,1.71,43.3,0.6
COc1ccc2nc(NC(=O)C3CCCN(S(=O)(=O)c4c(C)noc4C)C3)sc2c1 (stereo not given),14.9,0.9,-1.02,2.5,1
Cc1ccc(NC(=O)CS(=O)(=O)c2cn(C)c3ccccc23)c(C)c1,x,x,0.136,x,x
SMILES,CYP2C9 inhib,CYP2C9 activ,Cav32 inh,CYP2C19 inh,CYP2C19 activ
COc1ccc(-n2nc3c(c2NC(=O)C24CC5CC(CC(C5)C2)C4)CS(=O)C3)cc1 (stereo not given),-144.3,2.4*,x,-14.9,1.1
CC(Oc1ccc(Cl)cc1Cl)c1nc(-c2ccc(NC(=O)c3cccnc3)cc2)no1 (stereo not given),96.5*,0,0.509,63.9*,0.4
CCN(CC)C(=O)c1ccc(C(=O)c2c(C)cc(C)cc2C)cc1,39.7,0.6,-0.108,42.7,0.6
CCn1c(NCc2ccc3c(c2)OCO3)nc2ccccc21,20.6,0.8,-0.696,73.4*,0.3
Cc1ccc(C)c(NC(=S)NNC(=O)c2sccc2C)c1,88.7*,0.1,-0.205,79.0*,0.2
Cc1csc(NC(=O)Cc2nn(C)c(=O)c3ccccc23)n1,16.2,0.8,-0.0285,-7.4,1.1
Cc1onc(-c2ccccc2)c1C(=O)NCCc1c[nH]c2ccccc12,56.4*,0.4,-1.76,58.6*,0.4
COc1ccc(C(=O)N2CCCC(C(=O)N3CCCCCC3)C2)cc1 (stereo not given),10.5,0.9,0.604,44.1,0.6
CCn1c(CSc2nc3ccccc3s2)nnc1SCC(=O)c1ccc(O)cc1O,-10.5,1.1,-0.291,-14.2,1.1
O=c1[nH]c(=O)n(CCO)c2nnn(Cc3ccccc3)c12,-7.8,1.1,0.512,9.2,0.9
O=C(NCC1CCCCC1)c1ccco1,29.7,0.7,0.29,66.4*,0.3
Cn1cccc1Cc1nnc(SCC(=O)Nc2ccccc2F)n1-c1ccc(F)cc1,28.6,0.7,-2.43,14.4,0.9
C=CCn1c(SCc2nc3ccccc3[nH]2)nnc1-c1ccc(OC)cc1,22.3,0.8,0.811,81.2*,0.2
CCCN1CCN(CCCNC(=O)CCNC(=O)Cn2ccc3ccccc3c2=O)CC1,-10.1,1.1,0.312,-17.1,1.2
Cc1ccc(S(=O)(=O)Nc2ccc(-c3nnc(SCC#N)n3C)cc2)cc1,27.9,0.7,0.011,8.3,0.9
C=CCn1c(SCC(=O)NC)nc2sc3c(c2c1=O)CCC3,58.8*,0.4,x,38.8,0.6
Cn1c(=O)c2c(nc(CN3CCN(C(=O)c4ccco4)CC3)n2CCCc2ccccc2)n(C)c1=O,85.4*,0.1,x,49.9,0.5
O=C(CCN1C(=O)C2C3C=CC(C3)C2C1=O)N1CCN(c2ccccn2)CC1 (stereo not given),x,x,0.333,x,x
Fc1ccccc1COc1ccc(Br)cc1CNCc1ccncc1,84.5*,0.2,0.827,98.7*,0
CCOC(=O)NCc1cc(-c2nn(C)c(=O)c3ccccc23)ccc1C,78.3*,0.2,0.312,68.6*,0.3
O=C(NCc1cccs1)C1CCCN1S(=O)(=O)c1ccccc1F (stereo not given),33.3,0.7,0.714,52.7*,0.5
CC(C)NC(=O)C1CC(=O)N(C(C)c2ccccc2)C1 (stereo not given),-12.8,1.1,0.229,-6.4,1.1
CCOc1cc(S(=O)(=O)N2CCCCC2)ccc1F,-37.2,1.4,-0.129,17.2,0.8
CCCCOc1cccc(-c2cc(C(=O)NNC(=S)NCC)c3ccccc3n2)c1,11.4,0.9,0.676,-3.7,1
CCOC(=O)C(C(=O)OCC)C(C(=O)OCC)N1CCOCC1 (stereo not given),52.9*,0.5,2.14,-2.6,1
